Measurements published in PubChem BioAssay AID1159580 (chemical genetic matrix, 2015).
“And” between values parts separate entries of the source, which are not always exact repeats. Equal values may be shown once. Hit rate of the full screen: of about 5,500 compounds, about 2,000 (36%) were called active. Roughly 18% stayed inconclusive and do not appear here. No stated cut-off is given here; in the data, active means normalized growth mostly below about 0.91 (no sharp cut-off); inconclusive means no clear call, values can overlap the other calls; inactive means mostly above about 0.92. Some of the results follow.

Assay: chemical genetic growth profiling, strain panel (AID 1159580);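 further: tested at 20 µM; growth read once vehicle control cultures reached saturation at 30 °C; 1 = growth at the plate median or of vehicle wells; lower values mean less growth of the strain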
Details: S. cerevisiae deletion strains, growth OD

Measured: normalized growth

CC(C)[C@@H]1CC[C@@H](C)C[C@H]1OC(=O)c1ccccc1
inactive: locus YAL013W, strain DEP1, hits give low values 1.01 | locus YAL021C, strain ccr4, hits give low values 1.01 | locus YAL026C, strain drs2, hits give low values 1.01 | locus YAL030W, strain snc1, hits give low values 1.01 | locus YBL061C, strain skt5, hits give low values 1.01 | locus YBR009C, strain hhf1, hits give low values 0.999 | locus YBR021W, strain FUR4, hits give low values 0.997 | locus YBR023C, strain chs3, hits give low values 1.01 | locus YBR171W, strain sec66, hits give low values 1 | locus YBR229C, strain ROT2, hits give low values 1.01 | locus YBR231C, strain swc5, hits give low values 1.02 | locus YBR279W, strain paf1, hits give low values 1.01 | locus YCL011C, strain gbp2, hits give low values 1 | locus YCL016C, strain dcc1, hits give low values 1.01 | locus YCL029C, strain bik1, hits give low values 0.99 | locus YCL061C, strain MRC1, hits give low values 1 | locus YCL069W, strain vba3, hits give low values 1 | locus YCR088W, strain abp1, hits give low values 1 | locus YDL005C, strain med2, hits give low values 0.991 | locus YDL035C, strain GPR1, hits give low values 0.988 | locus YDL040C, strain nat1, hits give low values 0.993 | locus YDL074C, strain BRE1, hits give low values 0.995 | locus YDL101C, strain DUN1, hits give low values 0.999 | locus YDL134C, strain PPH21, hits give low values 0.962 | locus YDL185W, strain tfp1, hits give low values 0.997 | locus YDL192W, strain arf1, hits give low values 0.929 | locus YDR001C, strain nth1, hits give low values 0.994 | locus YDR069C, strain doa4, hits give low values 0.999 | locus YDR101C, strain arx1, hits give low values 0.978 | locus YDR137W, strain rgp1, hits give low values 0.942 | locus YDR150W, strain NUM1, hits give low values 1.04 | locus YDR159W, strain sac3, hits give low values 1.02 | locus YDR162C, strain NBP2, hits give low values 0.91 | locus YDR195W, strain ref2 0.975 | locus YDR297W, strain sur2, hits give low values 1.01 | locus YDR318W, strain mcm21, hits give low values 0.992 | locus YDR334W, strain swr1, hits give low values 1 | locus YDR335W, strain msn5, hits give low values 1.01 | locus YDR388W, hits give low values 0.999 | locus YDR392W, strain spt3, hits give low values 0.997 | locus YDR502C, strain sam2, hits give low values 0.995 | locus YEL003W, strain gim4, hits give low values 1.02 | locus YEL037C, strain rad23, hits give low values 1.01 | locus YEL061C, strain CIN8 (second series), hits give low values 1.01 | locus YEL061C, strain CIN8, hits give low values 1.03 | locus YER015W, strain faa2, hits give low values 1.01 | locus YER016W, strain bim1, hits give low values 0.999 | locus YER110C, hits give low values 1 | locus YER111C, strain swi4, hits give low values 1.01 | locus YER155C, strain BEM2 (second series), hits give low values 1.02 | locus YER155C, strain BEM2, hits give low values 1.01 | locus YER167W, strain BCK2, hits give low values 1.01 | locus YFR010W, strain ubp6, hits give low values 1.01 | locus YGL078C, strain dbp3, hits give low values 0.971 | locus YGL086W, strain mad1, hits give low values 0.999 | locus YGL167C, strain pmr1, hits give low values 1 | locus YGL173C, strain kem1, hits give low values 1.02 | locus YGL227W, strain vid30, hits give low values 1 | locus YGL240W, strain doc1, hits give low values 1.03 | locus YGL248W, strain PDE1, hits give low values 0.94 | locus YGL253W, strain hxk2, hits give low values 1.01 | locus YGR135W, strain pre9, hits give low values 0.974 | locus YGR252W, strain gcn5, hits give low values 0.959 | locus YHR013C, strain ard1, hits give low values 1.06 | locus YHR027C, strain rpn1, hits give low values 1 | locus YHR030C, strain SLT2, hits give low values 1.02 and 1.01 | locus YHR079C, strain IRE1 (second series), hits give low values 0.997 | locus YHR079C, strain IRE1, hits give low values 1.01 | locus YHR094C, strain hxt1, hits give low values 1 | locus YHR129C, strain ARP1, hits give low values 1.01 | locus YHR142W, strain chs7, hits give low values 0.976 | locus YHR200W, strain rpn10, hits give low values 1.02 | locus YIL066C, strain RNR3, hits give low values 1.01 | locus YIL073C, strain SPO22, hits give low values 0.881 | locus YIL125W, strain kgd1, hits give low values 0.99 | locus YIR030C, strain dcg1, hits give low values 0.996 | locus YJL092W, strain hpr5, hits give low values 1 | locus YJL095W, strain BCK1 (second series), hits give low values 1.01 | locus YJL095W, strain BCK1, hits give low values 0.992 and 1.02 | locus YJL115W, strain asf1, hits give low values 1 | locus YJL129C, strain trk1, hits give low values 0.994 | locus YJL134W, strain LCB3, hits give low values 1.02 | locus YJL154C, strain vps35, hits give low values 0.993 | locus YJL164C, strain tpk1, hits give low values 0.997 | locus YJL166W, strain qcr8, hits give low values 0.984 | locus YJL168C, strain set2, hits give low values 0.986 | locus YJL187C, strain SWE1 (second series), hits give low values 1 | locus YJL187C, strain SWE1, hits give low values 1.01 | locus YJR043C, strain POL32, hits give low values 1.03 | locus YJR066W, strain TOR1, hits give low values 0.951 | locus YKL009W, strain mrt4, hits give low values 0.985 | locus YKL068W, hits give low values 1.01 | locus YKL085W, strain MDH1 (second series), hits give low values 1.01 | locus YKL085W, strain MDH1, hits give low values 1.01 | locus YKL160W, strain elf1, hits give low values 0.998 | locus YKR001C, strain vps1, hits give low values 0.91 | locus YKR026C, strain gcn3, hits give low values 0.977 | locus YKR091W, strain srl3, hits give low values 0.995 | locus YLL001W, strain dnm1, hits give low values 0.993 | locus YLL026W, hits give low values 1 | locus YLL041C, strain sdh2, hits give low values 0.996 | locus YLR027C, strain aat2, hits give low values 1 | locus YLR039C, strain RIC1, hits give low values 0.922 | locus YLR058C, strain SHM2, hits give low values 1.01 | locus YLR102C, strain apc9, hits give low values 1 | locus YLR113W, strain HOG1, hits give low values 1.02 | locus YLR221C, strain rsa3, hits give low values 0.997 | locus YLR258W, strain gsy2, hits give low values 1 | locus YLR262C, strain YPT6 (second series), hits give low values 0.973 | locus YLR262C, strain YPT6, hits give low values 0.981 | locus YLR268W, strain sec22, hits give low values 0.997 | locus YLR320W, strain mms22, hits give low values 1.01 | locus YLR330W, strain CHS5, hits give low values 1.02 | locus YLR342W, strain FKS1 (second series), hits give low values 1.06 | locus YLR342W, strain FKS1, hits give low values 1.01 | locus YLR357W, strain rsc2, hits give low values 1.01 | locus YLR370C, strain arc18, hits give low values 1.01 | locus YLR371W, strain rom2, hits give low values 1 | locus YLR384C, strain iki3, hits give low values 1.03 | locus YLR418C, strain cdc73, hits give low values 1 | locus YML016C, strain PPZ1, hits give low values 1.01 | locus YML032C, strain rad52, hits give low values 1.01 | locus YML120C, strain ndi1, hits give low values 1.02 | locus YML124C, strain tub3, hits give low values 0.999 | locus YMR058W, strain fet3, hits give low values 1.02 | locus YMR078C, strain ctf18, hits give low values 1 | locus YMR125W, strain sto1, hits give low values 0.992 | locus YMR129W, hits give low values 0.999 | locus YMR205C, strain PFK2, hits give low values 1.04 | locus YMR223W, strain ubp8, hits give low values 0.995 | locus YMR231W, strain pep5, hits give low values 1 | locus YMR307W, strain GAS1, hits give low values 0.948 | locus YNL067W, strain RPL9B, hits give low values 1 | locus YNL071W, strain lat1, hits give low values 1 | locus YNL153C, strain GIM3, hits give low values 1.02 | locus YNL183C, strain NPR1, hits give low values 0.946 | locus YNL209W, strain ssb2, hits give low values 1 | locus YNL233W, strain BNI4, hits give low values 1 | locus YNL248C, strain rpa49, hits give low values 0.986 | locus YNL250W, strain rad50, hits give low values 1.02 | locus YNL271C, strain bni1, hits give low values 0.993 | locus YNL298W, strain CLA4, hits give low values 0.992 | locus YNL307C, strain MCK1, hits give low values 1.01 | locus YNL322C, strain KRE1 (second series), hits give low values 1.01 | locus YNL322C, strain KRE1, hits give low values 1.01 | locus YNR049C, strain mso1, hits give low values 1 | locus YNR052C, strain pop2, hits give low values 0.989 | locus YOL012C, strain htz1 1.15 | locus YOL147C, strain pex11, hits give low values 1 | locus YOR001W, strain rrp6, hits give low values 0.999 | locus YOR061W, strain CKA2, hits give low values 1.01 | locus YOR069W, strain VPS5, hits give low values 1.01 | locus YOR070C, strain gyp1, hits give low values 1.01 | locus YOR080W, strain dia2, hits give low values 1.01 | locus YOR083W, strain WHI5, hits give low values 1 | locus YOR106W, strain vam3, hits give low values 0.949 | locus YOR136W, strain idh2, hits give low values 0.996 | locus YOR144C, strain elg1, hits give low values 1 | locus YOR184W, strain ser1, hits give low values 0.921 | locus YOR231W, strain MKK1, hits give low values 1.02 | locus YOR265W, strain rbl2, hits give low values 0.997 | locus YOR270C, strain vph1, hits give low values 1.01 | locus YOR290C, strain snf2, hits give low values 0.979 | locus YOR316C, strain cot1, hits give low values 1 | locus YPL051W, strain arl3, hits give low values 1 | locus YPL078C, strain atp4, hits give low values 0.999 | locus YPL106C, strain sse1, hits give low values 1.02 | locus YPL240C, strain hsp82, hits give low values 1 | locus YPL241C, strain CIN2, hits give low values 1.02 | locus YPL256C, strain CLN2, hits give low values 1.02 | locus YPR119W, strain clb2, hits give low values 0.993 | locus YPR141C, strain kar3, hits give low values 1.01 | locus YPR163C, strain tif3, hits give low values 1 | locus YPR167C, strain met16, hits give low values 0.993 | strain wtn01, hits give low values 1
